Read-out in test [1]: Interleukin-8 (IL8), CXCL8 (gene 3576)
Put plainly: BSK_3C_IL8: BioMAP Diversity Plus: 3C Assay for Interleukin-8 (IL8) Biomarker Activity (AID 2283020). The note with it: primary human endothelial cells (HUVEC); actives raise or lower the signal. In outline: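 HUVEC, 3C stimulation; 24 h compound exposure; IL-8 read by ELISA; gain or loss of signal fitted relative to DMSO control.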

Read-out in test [2]: Monokine induced gamma interferon (MIG), CXCL9 (gene 4283)
Put plainly: BSK_3C_MIG: BioMAP Diversity Plus: 3C Assay for Monokine induced gamma interferon (MIG) Biomarker Activity (AID 2283021).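 As to AC50: MIG protein level measured by immunoassay in the treated endothelial cultures.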 The note with it: primary human endothelial cells (HUVEC); actives raise or lower the signal. In outline: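 HUVEC, 3C system; 24 h chemical exposure; MIG by ELISA; bidirectional fit vs DMSO baseline.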

The nature of test [3]: BSK_3C_SRB: Viability Assessment in the BioMAP Diversity Plus: 3C Assay (AID 2283023).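 Also: fitted both ways against DMSO so a hit may be signal rise or drop.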 The note with it: primary human endothelial cells (HUVEC). In outline: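 Overt cytotoxicity is gauged in parallel confluent HUVEC cultures by SRB total-protein staining at the time of biomarker measurement, 24 h after dosing. Gain or loss of signal is fitted versus DMSO.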
Read-out in test [4]: Matrix Metallopeptidase 1 (MMP1), MMP1 (gene 4312)
Nature of the test: BSK_BE3C_MMP1: BioMAP Diversity Plus: BE3C Assay for Matrix Metallopeptidase 1 (MMP1) Biomarker Activity (AID 2283024). The note with it: primary human bronchial epithelial cells; actives raise or lower the signal. The procedure, abridged: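 ELISA read-out of MMP1 in human lung bronchial epithelial primary cultures, 24 h post-dose; bidirectional curve fit vs DMSO baseline, gain or loss of signal scored.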

Test [5] in a line: BSK_3C_Vis: BioMAP Diversity Plus: 3C Assay for Morphology Visualization (AID 2283025).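 Also: fitted both ways so gain or loss versus DMSO counts.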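 As to AC50: light microscopy image of cell morphology used as background control.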 The following applies: primary human endothelial cells (HUVEC). In outline:
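HUVEC, 3C system; light microscopy of morphology at 24 h post-dose. Bidirectional fit vs DMSO baseline. Secondary readout, background-control function.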

Read-out in test [6]: Pselectin, SELP (gene 6403)
Put plainly: BSK_4H_Pselectin: BioMAP Diversity Plus: 4H Assay for Pselectin Biomarker Activity (AID 2283026). The note with it: primary human endothelial cells (HUVEC); actives raise or lower the signal. In outline: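 HUVEC, 24 h chemical exposure; P-selectin read by ELISA. Bidirectional curve fit vs DMSO baseline; gain or loss of signal scored.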

Test [7] is described as follows: BSK_4H_SRB: Viability Assessment in the BioMAP Diversity Plus: 4H Assay (AID 2283027).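 Also: cells exposed to compound for 24 h before staining.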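 As to AC50: curves fitted both ways versus DMSO so AC50 may be loss or gain.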 The following applies: primary human endothelial cells (HUVEC). The procedure, abridged: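 HUVEC, 24 h post-dose; 10% TCA fix, 0.1% SRB stain, A560 nm. Total protein = overt cytotoxicity, parallel to biomarker read. Bidirectional fit vs DMSO baseline.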
The nature of test [8]: BSK_BE3C_SRB: Viability Assessment in the BioMAP Diversity Plus: BE3C Assay (AID 2283028).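 Also: measured 24 h after chemical dosing.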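 As to AC50: fitted both ways so AC50 may mark signal gain or loss versus DMSO.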 The following applies: primary human bronchial epithelial cells. In outline:
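SRB total-protein staining (0.1%, after TCA fixation) of chemically dosed human bronchial epithelial primary cells at 24 h; DMSO serves as the negative control for bidirectional curve fitting.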

Read-out in test [9]: Thrombomodulin, THBD (gene 7056)
Put plainly: BSK_3C_Thrombomodulin: BioMAP Diversity Plus: 3C Assay for Thrombomodulin Biomarker Activity (AID 2283029). The following applies: primary human endothelial cells (HUVEC); actives raise or lower the signal. The procedure, abridged: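 HUVEC, 3C conditions; compound 24 h; thrombomodulin by ELISA; bidirectional curve fit vs DMSO baseline; parallel SRB total-protein staining for cytotoxicity.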

The source made the active and inactive calls. The calls were made as follows: active = hit-call score of the fitted dose curve at least 0.9, where 1 is the maximum; inactive = score below 0.9.

The values below come from PubChem BioAssay (EPA / NIEHS).

Usually AC50 stands for the concentration giving half of the maximal activity seen.

Consider `CCC(=NOC/C=C/Cl)C1=C(O)CC(C2CCOCC2)CC1=O` (stereo not drawn), for which the result in [1], in test [2], in [3], in test [4], in test [5] and in [6] was inactive. Further, the outcome in test [7], in test [8] and in test [9] was inactive.
`CON=C(C(=O)OC)c1ccccc1CON=C(C)c1cccc(C(F)(F)F)c1`: the values for the AC50 in test [1], in test [3] and in [9] were 1.76 µM (active), 10.4 µM (active) and 3.92 µM (active), respectively. Moreover, the result in [2], in [4], in test [5] and in test [6] was inactive.
For the molecule `CNC(=O)ON=C(C)SC`, the outcome in test [1], in test [2], in test [3], in [4], in test [5] and in test [6] was inactive. In addition, the outcome in test [8] and in test [9] was inactive.
As to `N#CSCSC#N`, the AC50 is 11.7 µM (active) in test [1]; 10.8 µM (active) in test [2]; 4.78 µM (active) in test [3]; 5.45 µM (active) in [5]; 5.1 µM (active) in test [6]; 13.5 µM (active) in test [9]. For the same molecule, the result in test [4] was inactive.
`CCOC(=O)CC(SP(=O)(OC)OC)C(=O)OCC` (stereo not drawn): the outcome in test [1], in test [2], in [3], in test [4], in test [5] and in test [6] was inactive. The outcome in [8] and in [9] was inactive.
Regarding `O=C(O)c1cc(Oc2ccc(C(F)(F)F)cc2Cl)ccc1[N+](=O)[O-]`, the outcome in test [1], in test [2], in test [3], in test [4], in test [6] and in test [9] was inactive. The AC50 in test [5] was 9.8 µM (active).
Take `CCc1cccc(CC)c1N(COC)C(=O)CCl`: the result in [1], in [2], in test [4] and in test [9] was inactive. In addition, the AC50 is 20 µM (active) in [3], 39 µM (active) in [5] and 14.9 µM (active) in test [6].
For the molecule `CC(C)[C@H](C(=O)O[C@H](C#N)c1cccc(Oc2ccccc2)c1)c1ccc(Cl)cc1`, the result in [1], in test [2], in test [4], in test [5], in [6] and in test [9] was inactive. In [3], the AC50 was 5.72 µM (active).
As to `CC(C1CC1)C(O)(Cn1cncn1)c1ccc(Cl)cc1` (stereo not drawn), the outcome in test [1], in test [2], in [3], in test [4], in [5] and in test [6] was inactive. Moreover, the outcome in [7], in test [8] and in test [9] was inactive.
As for `CCOP(=S)(OCC)Oc1ccc2c(C)c(Cl)c(=O)oc2c1`, the result in test [1], in [2], in [3], in [4], in test [5] and in test [6] was inactive. The result in test [7] was inactive. In test [9], the AC50 is 6.69 µM (active).
For `CNc1cnn(-c2cccc(C(F)(F)F)c2)c(=O)c1Cl`, the result in test [1], in test [2], in test [3], in test [4], in [5] and in test [6] was inactive. Besides, the outcome in test [8] and in [9] was inactive.
For `CCCCOC(=O)[C@@H](C)Oc1ccc(Oc2ccc(C#N)cc2F)cc1`, the result in test [1], in test [2], in test [3], in test [4], in [5] and in [6] was inactive. Also, the outcome in test [7] and in [9] was inactive.
Regarding `CCOP(=O)(OCC)Oc1cc(C)nc(C(C)C)n1`, the outcome in [1], in test [2], in test [3], in test [4], in [6] and in [7] was inactive. In addition, in [9], the outcome was inactive. Also, the AC50 in test [5] is 39 µM (active).
Turning to `O=c1ccc(=O)[nH][nH]1`, the result in test [1], in test [2], in test [3], in [4], in test [5] and in [6] was inactive. The result in test [9] was inactive.
Turning to `C#CC(C)(C)NC(=O)c1cc(Cl)cc(Cl)c1`, the outcome in test [1], in test [2], in [3], in test [4], in [6] and in [7] was inactive. For the same molecule, in test [9], the outcome was inactive. Further, the AC50 in test [5] was 3.25 µM (active).
Regarding `CCOP(=S)(OCC)OC(Cl)C(Cl)(Cl)Cl` (stereo not drawn), the outcome in [1], in [2], in test [4] and in test [9] was inactive. Moreover, the AC50 was 14.9 µM (active) in test [3], 39.8 µM (active) in test [5], 29.4 µM (active) in test [6] and 12.4 µM (active) in [7].
For the molecule `CCOP(=S)(OCC)Oc1cc(C)nc(C(C)C)n1`, the result in test [1], in [2], in test [3], in test [4], in [5] and in test [6] was inactive. The result in test [9] was inactive.
Turning to `Cc1ccn2nc(S(=O)(=O)Nc3c(F)cccc3F)nc2n1`, the outcome in test [1], in test [2], in test [3], in test [4], in test [5] and in test [6] was inactive. In test [9], the result was inactive. In addition, in test [7], the AC50 was 0.229 µM (active).
Consider `CCCOCC(=Nc1ccc(Cl)cc1C(F)(F)F)n1ccnc1`, for which the concentration at half-maximal activity (AC50) is 33.7 µM (active) in test [1]; 35.1 µM (active) in [2]; 31 µM (active) in test [3]; 34 µM (active) in test [4]; 20 µM (active) in test [5]; 29.8 µM (active) in [6]. For the same molecule, the AC50 in [9] is 35 µM (active).
Consider `CN(C)C(=O)Nc1cccc(C(F)(F)F)c1`, for which the result in [1], in test [2], in test [3], in [4], in [6] and in test [7] was inactive. Also, in test [9], the result was inactive. In test [5], the AC50 is 39 µM (active).
Turning to `CCOP(=S)(OCC)SCCSCC`, the outcome in test [1], in test [2], in [3], in [4], in [6] and in test [9] was inactive. Moreover, the AC50 in test [5] was 9.8 µM (active).
In the case of `CC(Oc1cccc(Cl)c1)C(=O)O` (stereo not drawn), the outcome in [1], in test [2], in test [3], in test [4], in test [5] and in test [6] was inactive. Besides, the result in test [7] and in test [9] was inactive.
As to `CCOP(=O)(NC(C)C)Oc1ccc(SC)c(C)c1` (stereo not drawn), the result in test [1], in [2], in test [3], in test [4], in test [5] and in [6] was inactive. Moreover, the result in test [7] and in test [9] was inactive.
On to `CC(C)N(C(=O)SCC(Cl)=C(Cl)Cl)C(C)C`, for which the concentration at half-maximal activity (AC50) in test [1] is 30.2 µM (active); in test [2], 38.3 µM (active); in test [3], 29.8 µM (active); in [5], 37.2 µM (active); in test [6], 31.5 µM (active). In addition, the outcome in test [4], in test [8] and in test [9] was inactive.
`COc1cccc(C(=O)NN(C(=O)c2cc(C)cc(C)c2)C(C)(C)C)c1C`: the outcome in test [1], in test [2], in test [3], in [4], in [6] and in test [8] was inactive. Further, the outcome in [9] was inactive. Also, the AC50 in test [5] was 39 µM (active).
For `C[N+]1(C)CCCCC1`, the outcome in [1], in test [2], in [3], in [4], in test [5] and in test [6] was inactive. For the same molecule, the result in test [7] and in [9] was inactive.
As to `CCCCOC(=O)c1ccccc1C(=O)O`, the outcome in test [1], in test [2], in test [3], in [4], in [6] and in [7] was inactive. Further, the result in test [8] and in test [9] was inactive. For the same molecule, the concentration at half-maximal activity (AC50) in test [5] is 0.28 µM (active).
Consider `Nc1nc(N)nc(NC2CC2)n1`, for which the outcome in test [1], in test [2], in test [3], in test [4], in test [5] and in test [6] was inactive. In addition, the outcome in test [9] was inactive.
Take `FC(F)C(F)(F)OCC(Cn1cncn1)c1ccc(Cl)cc1Cl` (stereo not drawn): the result in test [1], in test [2], in test [4] and in test [9] was inactive. For the same molecule, the AC50 is 20 µM (active) in test [3], 39 µM (active) in [5] and 33.7 µM (active) in test [6].
Regarding `COP(=O)(OC)OC(Br)C(Cl)(Cl)Br` (stereo not drawn), the AC50 in [1] is 34.9 µM (active); in test [2] it was 35.2 µM (active); in [3] it was 28.8 µM (active); in test [5] it was 16.3 µM (active); in [6], 13.2 µM (active); in [8], 25 µM (active). Further, the result in [4] and in [9] was inactive.
Consider `CCNc1nc(Cl)nc(NC(C)(C)C#N)n1`, for which the outcome in test [1], in [2], in test [3], in [4], in test [5] and in test [6] was inactive. For the same molecule, in [9], the result was inactive.
In the case of `CNC(=O)ON=C(SC)C(=O)N(C)C`, the result in test [1], in [2], in [3], in test [4], in test [6] and in test [9] was inactive. Further, the AC50 in test [5] is 39 µM (active).
In the case of `CSc1nnc(C(C)(C)C)c(=O)n1N`, the outcome in test [1], in test [2], in [3], in test [4], in [5] and in [6] was inactive. For the same molecule, the result in test [9] was inactive.
